Hit rate of the full screen: of about 68,000 compounds, about 2,700 (4%) showed an effect of 50% or more. For the sample, strong results were picked, then their nearest neighbours and some compounds at random.

The assay relates to Plasmodium berghei. The assay is described as follows: Screen against P. berghei liver stage (PbLuc), transformed with Luciferase, at 2uM. The format is functional, HepG2. As to conditions: tested at 2 uM.
As to `NC(=O)C(NC(=O)COC1CCCCC1)c1ccccc1` (stereo not drawn), the INHIBITION is listed as 35.94%.
With `Cn1ccnc1CN1CC[C@@H](NS(C)(=O)=O)[C@@H]1Cc1cccnc1`, the INHIBITION is -29.46%.
Under `Cc1ncc2c(n1)CN(CC(=O)Nc1ccncc1)CC2` stands -63.75%.
`CC(C)=CCS(=O)(=O)Cc1nc(C(C)C)no1`: the INHIBITION came to 34.69%.
On to `Cc1nc(C2(O)CCCNCC2)sc1CCOc1ccccc1Cl` (stereo not drawn), for which the INHIBITION was determined as -16.62%.
With `Cc1ccc([C@@H]2CN(C(=O)c3csc(C)n3)C[C@H]2NC(=O)C2CC2)cc1` the figure was -67.56%; with `Cc1cccc(O[C@H]2COCCN(Cc3sc(C)nc3C)C2)n1`, 17.64%; with `Cn1nc(CNC(=O)NCc2ccc(Cl)cc2)c2c1CCOC2`, -18.29%.
Take `Cc1cc(C(=O)NC2CCCCNC2=O)c(=O)[nH]c1C` (stereo not drawn): the INHIBITION is recorded as 52.08%.
On to `CC(OCC1CC1)C(=O)Nc1cccc(C(=O)Nc2ccncc2)c1` (stereo not drawn), for which the INHIBITION is on record as 10.72%.
With `COc1nc2ccccc2cc1C1CC(=O)Nc2n[nH]c(C3CCC3)c21` (stereo not drawn) the figure was 13.51%.
With `COc1c(C2CCCN2Cc2noc(C)n2)c(C)nn1C` (stereo not drawn) the figure was 21.83%.
As to `CCc1c(C)nc(SCc2ccccn2)[nH]c1=O`, the INHIBITION is 50.67%.
`CCn1c(Nc2ccccc2OC)nc2c(C)nn(C)c2c1=O`: the INHIBITION worked out at -18.88%.
Under `COc1ccc2[nH]cc(-c3ccnc(NC4CCCC4)n3)c2c1` stands -4.95%; under `Cc1c[nH]nc1C1CCN(C(=O)C2CCCC2)C1` (stereo not drawn), 41.21%.
With `COc1cc(C)c(CN2CCC3(CC2)C(C(=O)O)CC(=O)N3C)cc1C` (stereo not drawn) the figure was 1.82%; with `COCC(NC(=O)c1cc(NC(C)=O)ccc1Cl)c1ccccn1` (stereo not drawn), 29.13%; with `CN(C)CCN1CC[C@@H]2O[C@@H](COCC(=O)N3CCCC3)CC[C@@H]21`, -30.82%.
With `Cc1nc(N2CCN(C)CC2)ncc1C(=O)N1CCCCCC1` the figure was -15.75%; with `Cc1cnn(CC2CCCCN2C(=O)c2csc(C)n2)c1` (stereo not drawn), 53.58%.
On to `Cc1noc(C)c1CNC1CCN(c2ccccc2OC(F)F)C1` (stereo not drawn), for which the INHIBITION was -15.77%.
Turning to `CC(=O)N1CCC2(CC1)CN(C(C)=O)CC21CCNC1=O` (stereo not drawn), the INHIBITION worked out at 24.36%.
For the compound `CCC(C)NC(=O)NCc1cc2n(n1)CCCN(C1CCCCC1)C2` (stereo not drawn), the INHIBITION was found to be -15.12%.
Turning to `C[S+]([O-])CCNC(=O)Nc1cc(F)ccc1-n1cccn1` (stereo not drawn), the INHIBITION is given as 58.14%.
`CC(c1nnc(-c2cccs2)o1)N1CCc2cncnc2C1` (stereo not drawn): the INHIBITION is -9.5%.
Turning to `Cc1ccc(CN2CC[C@@H](NC(=O)c3cccnc3)[C@H](O)C2)s1`, the INHIBITION is reported as -38.78%.
With `CCC(CC)c1nnc(NC(=O)N2CCCC(NC(C)=O)C2)s1` (stereo not drawn) the figure was 56.49%; with `CCc1nnc(C2Cc3ccccc3CN2Cc2cc(C)on2)o1` (stereo not drawn), 33.9%.
Under `CCc1nc(CC2CN(c3ncnc4sc(C)c(C)c34)CCO2)no1` (stereo not drawn) stands -7.81%; under `N#CCCN1CC(O)CN(C(=O)c2cccc(C(F)(F)F)c2)CC1=O` (stereo not drawn), 24.52%.
Under `COCCC1COC2(CCN(C(=O)C3CCC3)CC2)C1` (stereo not drawn) stands -18.7%; under `COCCCN1CC2(CCN(Cc3cc(C(C)C)no3)CC2)CC1=O`, -9.78%; under `Cc1nn(C)c(N(C)C)c1CNCc1cccnc1OC(C)C`, 53.98%.
For the compound `CN(Cc1ccc([S+](C)[O-])cc1)c1ccc(C(F)(F)F)cn1` (stereo not drawn), the INHIBITION was 48.21%.
As to `COCc1nc(C(=O)NS(=O)(=O)c2cc(C)ccc2C)cs1`, the INHIBITION is reported as 25.74%.
With `Cc1cccc(CN2C[C@@H]3CN(C(=O)C4CC=CC4)C[C@@H]3C2=O)n1` the figure was 54.01%; with `CN(Cc1ccc(F)cc1)CC1(O)CCN(C(=O)c2ccn(C)n2)C1` (stereo not drawn), -21.42%; with `Cc1ccc(CN2C(=O)CCC23CCC(NC2CCOC2)CC3)cc1` (stereo not drawn), 29.85%.
With `O=C(c1cccc(=O)[nH]1)N(Cc1ccsc1)CC1CCCO1` (stereo not drawn) the figure was -2.31%; with `O=C(c1ccsc1)N1CCN2C[C@H](OCc3ccccn3)C[C@H]2C1`, 53.08%; with `CCNc1nc2c(s1)C(=O)CN(C(=O)NCc1ccccc1)C2`, 52.01%.
Under `Cc1ccc([C@@]2(O)CC[C@@H]3CN(S(=O)(=O)C(C)C)C[C@@H]32)cc1` stands 40.31%; under `CNC(=O)CN1CCN(C(=O)c2ccn(C)c(=O)c2)CC1`, -16.28%.
In the case of `CC(C)N1CCO[C@H]2CN(C(=O)c3ccncc3)C[C@H]21`, the INHIBITION turned out to be 19.96%.
In the case of `c1ncn(CC2CCCN(Cc3nc(C4CC4)no3)C2)n1` (stereo not drawn), the INHIBITION is -8.84%.
Under `CCN1CCN(S(=O)(=O)N2CCc3ccccc3C2)[C@H]2CS(=O)(=O)C[C@H]21` stands 25.37%; under `Nc1cc(O)nc(CCNC(=O)CC[C@@H]2CCCN3CCCC[C@H]23)n1`, 26.81%; under `O=C(CN1C=Nc2ccccc2S1(=O)=O)NCC1CC1`, 66.2%.
For the compound `COC(=O)NCC1CCC2(CCNCC2)O1` (stereo not drawn), the INHIBITION amounted to 61.7%.
With `O=C(NCc1noc(C2CCCO2)n1)c1cn2ccsc2n1` (stereo not drawn) the figure was 22.09%; with `CN(C(=O)Cn1nc(-c2ccc(F)cc2)ccc1=O)C1CCS(=O)(=O)C1` (stereo not drawn), 11.87%.
For `O=C(c1ccoc1)N1CCc2ncnc(NCc3ccccn3)c2CC1`, the INHIBITION was found to be 1.01%.

Source of the values: ChEMBL document CHEMBL4513216, “Probing the Open Global Health Chemical Diversity Library for Multistage-Active Starting Points for Next-Generation Antimalarials” (ACS Infect Dis, 2020).
